Inconclusive results are not listed. The source made the active and inactive calls. Unless noted, calls follow the shape of the dose curve; as a rule, active = well fitted curve in the direction sought with a large enough effect; inconclusive = small, poorly fitted or top-dose-only effect, or another doubt; inactive = no such curve, though single readings can be large; an effect the other way counts as inactive or inconclusive.
What was measured:
[1] = Primary qHTS for small molecule stabilizers of the endoplasmic reticulum resident proteome: Secreted ER Calcium Modulated Protein (SERCaMP) assay (AID 1508630); also: % is scaled to controls: 0 for no effect and ±100 for the full control effect
Outline: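 GLuc-SERCaMP-expressing SH-SY5Y cells, pretreated 16 h with compound, are challenged with thapsigargin to empty ER calcium stores; after 4 h, coelenterazine is added directly to the medium and luminescence is imaged.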

[2] = AP1 Signaling Pathway (AID 357; active = well fitted curve in either direction with a large enough effect, not every such curve was filed as active;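 also: ME-180 reporter cells stimulated with EGF at its EC50 level; % is scaled to controls: 0 for no effect and ±100 for the full control effect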)
Outline: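 Beta-lactamase reporter under AP-1 response element, ME-180 background. Stimulus: EC50 EGF. Compound exposure 5 h, 37 °C. Detection: CCF4, 2.5 h RT, 460/530 nm. Values: AC50 from titration.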

[3] = target: Cytochrome P450 1A2 (Homo sapiens) (UniProt P05177); assay: p450-cyp1a2 (AID 410; calls by dose curve;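 also: -100% = full effect of reference inhibitor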)
Chain of Cytochrome P450 1A2 (Homo sapiens) (P05177 whole entry, looked up): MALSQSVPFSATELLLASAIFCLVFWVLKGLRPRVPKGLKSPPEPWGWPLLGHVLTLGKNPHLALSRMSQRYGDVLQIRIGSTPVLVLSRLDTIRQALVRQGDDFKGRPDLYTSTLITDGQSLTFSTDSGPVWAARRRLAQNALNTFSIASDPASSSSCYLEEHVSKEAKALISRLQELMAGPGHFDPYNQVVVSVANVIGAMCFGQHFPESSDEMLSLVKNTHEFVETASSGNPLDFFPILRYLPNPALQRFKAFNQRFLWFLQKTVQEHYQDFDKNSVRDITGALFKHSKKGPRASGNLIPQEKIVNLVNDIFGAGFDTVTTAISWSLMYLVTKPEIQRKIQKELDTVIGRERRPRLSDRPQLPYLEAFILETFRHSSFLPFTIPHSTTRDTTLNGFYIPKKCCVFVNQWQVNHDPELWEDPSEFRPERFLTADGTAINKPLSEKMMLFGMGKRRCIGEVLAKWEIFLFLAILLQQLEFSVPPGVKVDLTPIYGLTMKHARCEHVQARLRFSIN
Outline: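 20nM CYP1A2 with 100uM Luciferin-ME (at Km) in 100mM KPO4; compound preincubated 10 min, NADPH regeneration added, 60 min at room temperature. Luciferin quantified by luminescence after detection reagent; normalized to 57 uM furafylline.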

[4] = NFAT Signaling Pathway (AID 444; active = well fitted curve in either direction with a large enough effect, not every such curve was filed as active;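 also: carbachol stimulus at about its EC50 of 1 µM final; % is scaled to controls: 0 for no effect and ±100 for the full control effect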); conditions: Jurkat NFAT-bla M1, carbachol, beta-lactamase ratio, 5 h; at 38 µM (top of the series)
Outline: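 Read-out: CCF4 FRET ratio (460 nm/530 nm) after 1 h RT dye loading, used for %activity and AC50 from titration series. Cells: Jurkat NFAT-β-lactamase/M1 line, treated with compound plus 1 uM carbachol for 5 h, 37 °C.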

[5] = Stat Signaling Pathway (AID 446; active = well fitted curve in either direction with a large enough effect, not every such curve was filed as active;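 also: ME-180 cervical cancer cells given 40 pM IL-6 alongside compound; SIE-controlled beta-lactamase reporter measured as 460/530 nm FRET emission ratio; % is scaled to controls: 0 for no effect and ±100 for the full control effect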)
Outline: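 Screening format detects activators and inhibitors alike: ME-180 SIE-bla cells stimulated at 40 pM IL-6 for 5 hrs with compound, then dual-emission beta-lactamase read at 405 nm excitation.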

[6] = target: Mitogen-activated protein kinase 10 (Mus musculus) (UniProt Q61831); assay: JNK3 AlphaScreen Assay (AID 530; active = well fitted curve in either direction with a large enough effect, not every such curve was filed as active)
Outline: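 Compound titrations were preincubated 15 minutes at room temperature with substrate, antibody and pre-activated JNK3-containing HepG2 lysate. Reactions were started with 10 uM ATP and stopped with EDTA-containing bead buffer for AlphaScreen detection.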

[7] = target: 3',5'-cyclic-AMP phosphodiesterase 4B (Homo sapiens) (UniProt Q07343); assay: qHTS Assay for Inhibitors of PDE-IV (AID 607; active = well fitted activation curve with a large enough effect in the main read-out, with a control signal flat, not every such curve was filed as active; also: % of control where 0% means no effect)
Chain of 3',5'-cyclic-AMP phosphodiesterase 4B (Homo sapiens) (Q07343 whole entry, looked up): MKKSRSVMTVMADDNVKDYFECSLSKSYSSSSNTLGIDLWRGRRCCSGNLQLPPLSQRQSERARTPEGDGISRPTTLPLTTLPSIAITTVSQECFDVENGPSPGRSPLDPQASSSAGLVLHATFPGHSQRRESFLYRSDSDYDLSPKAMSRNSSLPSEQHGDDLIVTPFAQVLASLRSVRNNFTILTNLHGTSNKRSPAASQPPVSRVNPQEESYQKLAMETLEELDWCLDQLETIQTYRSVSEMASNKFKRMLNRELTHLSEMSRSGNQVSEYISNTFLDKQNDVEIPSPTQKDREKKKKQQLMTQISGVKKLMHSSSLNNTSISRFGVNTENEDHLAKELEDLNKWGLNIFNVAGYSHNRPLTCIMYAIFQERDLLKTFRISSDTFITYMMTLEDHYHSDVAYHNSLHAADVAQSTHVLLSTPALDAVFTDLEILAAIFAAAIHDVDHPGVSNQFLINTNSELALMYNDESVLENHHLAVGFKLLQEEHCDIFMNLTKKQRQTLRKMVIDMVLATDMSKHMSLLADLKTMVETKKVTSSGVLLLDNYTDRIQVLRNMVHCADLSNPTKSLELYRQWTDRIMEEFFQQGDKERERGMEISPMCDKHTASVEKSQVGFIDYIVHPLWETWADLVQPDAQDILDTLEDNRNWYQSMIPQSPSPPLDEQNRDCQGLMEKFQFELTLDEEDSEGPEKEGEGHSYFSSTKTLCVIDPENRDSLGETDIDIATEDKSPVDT
Outline: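 The readout is membrane depolarisation from a cAMP-sensing CNG channel, detected with a potential dye at ex 535/em 590. Cells were HEK293-derived (endogenous PDE-IV) at 1000 cells/well, titrated up to 22.9 uM final.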

[8] = target: Cytochrome P450 2C9 (Homo sapiens) (UniProt P11712); assay: qHTS Assay for Inhibitors and Substrates of Cytochrome P450 2C9 (AID 883); also: % is scaled to controls: 0 for no effect and ±100 for the full control effect; nearly all actives have a fitted effect of over 60% in size
Chain of Cytochrome P450 2C9 (Homo sapiens) (P11712 whole entry, looked up): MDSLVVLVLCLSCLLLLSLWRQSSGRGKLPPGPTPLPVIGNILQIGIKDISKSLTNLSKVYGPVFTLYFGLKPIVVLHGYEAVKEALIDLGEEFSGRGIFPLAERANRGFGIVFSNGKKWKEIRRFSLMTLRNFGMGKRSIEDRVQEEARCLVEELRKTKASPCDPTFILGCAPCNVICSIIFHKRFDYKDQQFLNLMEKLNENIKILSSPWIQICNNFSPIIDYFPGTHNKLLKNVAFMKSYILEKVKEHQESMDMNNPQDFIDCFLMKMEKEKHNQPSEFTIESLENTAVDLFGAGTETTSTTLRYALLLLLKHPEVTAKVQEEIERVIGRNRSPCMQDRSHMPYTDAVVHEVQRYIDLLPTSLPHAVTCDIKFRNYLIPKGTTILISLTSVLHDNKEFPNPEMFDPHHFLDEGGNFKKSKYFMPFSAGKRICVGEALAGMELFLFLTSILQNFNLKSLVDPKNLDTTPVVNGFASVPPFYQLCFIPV
Outline: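 Inhibition of CYP2C9 is scored as loss of luminescence, with 57uM sulphaphenazole defining 100% inhibition. Substrate Luciferin-H is used at 100uM, equal to its KM; enzyme at 10nM in 25mM KPO4, 60 min at 37C with NADPH regeneration.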

[9] = target: Cytochrome P450 2D6 (Homo sapiens) (UniProt P10635); assay: qHTS Assay for Inhibitors and Substrates of Cytochrome P450 2D6 (AID 891);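 also: luciferin methyl ether substrate demethylated by CYP2D6 with NADPH regeneration; % is scaled to controls: 0 for no effect and ±100 for the full control effect; nearly all actives have a fitted effect of over 60% in size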
Chain of Cytochrome P450 2D6 (Homo sapiens) (P10635 whole entry, looked up): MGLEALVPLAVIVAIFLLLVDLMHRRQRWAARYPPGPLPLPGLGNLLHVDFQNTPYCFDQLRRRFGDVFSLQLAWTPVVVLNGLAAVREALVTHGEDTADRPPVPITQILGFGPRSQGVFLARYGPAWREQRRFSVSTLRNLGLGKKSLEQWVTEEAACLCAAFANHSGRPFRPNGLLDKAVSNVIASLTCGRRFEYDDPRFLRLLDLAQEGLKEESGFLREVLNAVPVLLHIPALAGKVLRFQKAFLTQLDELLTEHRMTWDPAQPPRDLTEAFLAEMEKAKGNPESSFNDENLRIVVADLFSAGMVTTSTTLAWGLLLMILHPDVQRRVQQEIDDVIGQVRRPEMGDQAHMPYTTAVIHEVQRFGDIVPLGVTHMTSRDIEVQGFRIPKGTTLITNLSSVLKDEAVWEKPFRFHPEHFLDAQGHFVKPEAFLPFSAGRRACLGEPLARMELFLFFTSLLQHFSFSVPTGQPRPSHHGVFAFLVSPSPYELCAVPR
Outline: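 Human CYP2D6 (5 nM) with 30 uM Luciferin-ME EGE (at Km) in 100 mM KPO4, compound preincubated 10 min, then NADPH regeneration system for 60 min at room temperature. Luciferin read by luminescence; normalized to 1.43 uM quinidine.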

[10] = target: Cytochrome P450 2C19 (Homo sapiens) (UniProt P33261); assay: qHTS Assay for Inhibitors and Substrates of Cytochrome P450 2C19 (AID 899); also: % is scaled to controls: 0 for no effect and ±100 for the full control effect; nearly all actives have a fitted effect of over 60% in size
Chain of Cytochrome P450 2C19 (Homo sapiens) (P33261 whole entry, looked up): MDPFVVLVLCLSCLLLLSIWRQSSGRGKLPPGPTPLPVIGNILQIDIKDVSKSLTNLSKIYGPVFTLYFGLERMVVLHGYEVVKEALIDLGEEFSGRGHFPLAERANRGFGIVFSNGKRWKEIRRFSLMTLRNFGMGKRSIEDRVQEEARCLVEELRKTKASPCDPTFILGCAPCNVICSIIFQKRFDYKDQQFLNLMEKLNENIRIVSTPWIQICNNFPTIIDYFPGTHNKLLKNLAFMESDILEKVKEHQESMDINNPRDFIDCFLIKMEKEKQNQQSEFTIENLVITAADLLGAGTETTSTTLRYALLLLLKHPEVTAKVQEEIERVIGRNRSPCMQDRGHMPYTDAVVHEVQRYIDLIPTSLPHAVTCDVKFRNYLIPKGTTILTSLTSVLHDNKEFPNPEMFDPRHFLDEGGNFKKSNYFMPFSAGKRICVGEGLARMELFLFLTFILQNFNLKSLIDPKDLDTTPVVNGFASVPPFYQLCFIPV
Outline: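 5nM enzyme + 10uM Luciferin-H EGE (=KM), 50mM KPO4; cpd pin-transferred, 10 min 37C; NADPH regen, 60 min 37C; stopped w/ luciferin detection reagent, 20 min; luminescence. Normalized to 57uM ketoconazole (AC100).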

[11] = Confirmation and Secondary Assay for Modulators of Hemoglobin Beta Chain Splicing at IVS2 654 locus (AID 910);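 also: HeLa cells stably carrying EGFP split by mutant beta-globin IVS2-654 intron; per-well total GFP intensity by laser scanning cytometry after 2-day treatment; % of control where 0% means no effect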
Outline: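 Readout: per-well total peak green fluorescence (488 nm ex, 500–520 nm em) from objects 5–250 µm, reflecting correct splicing of an EGFP-654 reporter. Compounds were applied for 2 days at 37 °C to overnight-plated HeLa EGFP-654 cells; controls were DMSO and 500 nM IVS2-654 PNA.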

[12] = Confirmation and Secondary Assay for Modulators of Hemoglobin Beta Chain Splicing at IVS2 705 locus (AID 930);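 also: HeLa cells stably expressing the EGFP-705 splicing reporter; GFP fluorescence per well restored by corrected splicing of the IVS2-705 intron in EGFP; % of control where 0% means no effect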
Outline: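 Secondary splice-site specificity test uses HeLa expressing CMV-driven EGFP interrupted by IVS2-705; cells were treated 2 days at 37C with 500 nM antisense PNA as positive control.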

[13] = target: DNA dC->dU-editing enzyme APOBEC-3G (Homo sapiens) (UniProt Q9HC16); assay: qHTS for inhibitors of Vif-A3G interactions: Validation (AID 588379); also: 0% is about no effect
Chain of DNA dC->dU-editing enzyme APOBEC-3G (Homo sapiens) (Q9HC16 whole entry, looked up): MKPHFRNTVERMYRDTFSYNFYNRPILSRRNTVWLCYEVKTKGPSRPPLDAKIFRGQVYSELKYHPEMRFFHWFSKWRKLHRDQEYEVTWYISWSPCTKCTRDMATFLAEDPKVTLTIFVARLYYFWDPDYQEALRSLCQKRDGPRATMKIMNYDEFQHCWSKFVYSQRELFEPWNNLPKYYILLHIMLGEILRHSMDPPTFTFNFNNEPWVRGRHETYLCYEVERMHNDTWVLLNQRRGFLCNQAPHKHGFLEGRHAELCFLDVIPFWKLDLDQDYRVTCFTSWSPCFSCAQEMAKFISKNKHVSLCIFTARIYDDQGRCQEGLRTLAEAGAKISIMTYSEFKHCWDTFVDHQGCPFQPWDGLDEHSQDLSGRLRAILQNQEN
Outline: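 HeLa cells stably expressing Vif and A3G-eYFP, 700 cells/well, incubated overnight at 37 deg C, then exposed to compound overnight at 37 deg C. Inhibition of Vif-mediated degradation read as increased yellow fluorescence (Ex 488/Em 500-530) by laser-scanning cytometry.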

CCCCC/C=C\C/C=C\C/C=C\C=C\[C@H](CCCC(=O)O)OO
inactive: activity change, negative = inhibition [1] -17.5% [at 0.478 µM]

CN1CCN(C(=O)O[C@@H]2c3nccnc3C(=O)N2c2ccc(Cl)cn2)CC1
inactive: outcome [2] | Potency [3] | activity change, negative = inhibition [4] -27.2% | outcome [5] | outcome [6] | Potency [7] | Potency [8] | Potency [9] | Potency [10] | Potency [11] | outcome [12] | Potency [13] | Potency [1]

COC(C/C=C/C=C/CC/C=C\CC(C)/C=C\C(=C/C(=O)O)CC(=O)O)/C(C)=C\C=C(/C)C(=O)O (stereo not given)
inactive: activity change, negative = inhibition [1] -26.8% [at 3.88 µM]
